# Many of the other results were omitted from the sample, so hits are more common in it than they were.
# ST2 IL33 inh = blocks human ST2 binding to IL-33 | Q01638 | AlphaLISA ST2-Fc/biotin-IL-33 interaction, 1 h | inhibition, % for hits at 17 µM | 2.3% of 78,000 active | AID 1259354; in the data active = inhibition above about 30%
# Target sequence (Q01638 whole entry, looked up): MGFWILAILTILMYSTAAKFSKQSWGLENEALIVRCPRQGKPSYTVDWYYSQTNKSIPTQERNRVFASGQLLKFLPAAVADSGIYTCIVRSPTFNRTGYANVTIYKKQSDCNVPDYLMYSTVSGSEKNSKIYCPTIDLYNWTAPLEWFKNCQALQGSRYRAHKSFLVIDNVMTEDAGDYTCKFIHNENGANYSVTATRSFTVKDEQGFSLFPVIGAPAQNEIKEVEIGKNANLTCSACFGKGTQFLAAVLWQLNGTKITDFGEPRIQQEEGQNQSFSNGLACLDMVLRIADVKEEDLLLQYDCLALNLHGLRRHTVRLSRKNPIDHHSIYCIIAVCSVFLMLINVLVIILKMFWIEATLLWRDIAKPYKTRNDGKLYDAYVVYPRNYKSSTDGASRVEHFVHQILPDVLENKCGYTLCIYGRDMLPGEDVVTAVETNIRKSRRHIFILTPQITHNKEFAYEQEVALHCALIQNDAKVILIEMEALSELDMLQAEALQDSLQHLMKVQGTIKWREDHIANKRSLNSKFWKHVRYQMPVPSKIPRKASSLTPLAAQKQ
# An asterisk follows results filed as active; i = inactive.
SMILES,ST2 IL33 inh
[O-][n+]1c2ccccc2[n+]([O-])c2cc(O)ccc21,35%*
Cc1ccc(CNC(=O)CCCn2c(=O)c3sccc3n(Cc3ccccc3C)c2=O)cc1,i
COc1nc(-c2ccc(Cl)cc2)nc2ccccc12,i
O=C(COc1ccc(F)cc1)Nc1c(C(=O)Nc2cccc(F)c2)oc2ccccc12,i
O=C1N(CCc2ccccc2)C[C@@H]2C[C@@H](c3cnc(-c4ccccc4)s3)N3CCC[C@@]123,i
CN(C)c1ccc(C=C2c3cc([N+](=O)[O-])cc([N+](=O)[O-])c3-c3c2cc([N+](=O)[O-])cc3[N+](=O)[O-])cc1,42%*
COCCn1cc(C(=O)NCCCN2CCCCCC2)c2c3ccccc3n(C)c2c1=O,i
COc1cc(SC)ccc1C(=O)Nc1ccc(S(=O)(=O)N2CCOCC2)cc1,i
CC(C)C(NC(=O)COc1cccc(Br)c1)C(=O)O (configuration not stated),i
Cc1cc(N2CCN(S(=O)(=O)NCc3ccccc3)CC2)n2ncnc2n1,i
O=C(COC(=O)c1cccc(Br)c1)c1ccc(Br)cc1,i
CC(=O)NC(=O)c1cc2cc(Br)ccc2oc1=Nc1cccc(C#N)c1,33%*
Cc1ccc(N2C(=O)c3cccnc3C2=O)c(C)c1,i
COc1cc(NS(=O)(=O)c2ccc(Cl)cc2)c(OC)cc1NC(=O)c1ccccc1,i
Clc1ccc(-c2nnc3ccc(Cl)nn23)cc1,i
CCOc1ccc(C2CC(c3ccc(Cl)cc3)n3nc(N)nc3N2)cc1 (configuration not stated),i
Cc1nsc(NC(=O)N2CCC(O)(c3ccc(F)cc3)CC2)n1,i
c1ccc(CN2CCC(Nc3ncnc4sccc34)CC2)nc1,i
Cc1ccc(-c2nc3ncccc3o2)cc1NC(=O)COc1ccc(Br)cc1,i
COC(=O)[C@@H]1CN(C(=O)c2cccc(F)c2)CCN1C(=O)c1cccnc1,i
COc1ccc(N=Cc2ccc(Br)c([N+](=O)[O-])c2)cc1,38%*
O=[N+]([O-])c1cc(-n2ncnc2-c2ccc(Br)cc2)ccc1F,i
Cc1ccc(C2C3=C(Nc4c2c(=O)[nH]c(=O)n4C)c2ccccc2C3=O)cc1 (configuration not stated),38%*
COc1ccc(CN(C)Cc2ccccc2)cc1,i
COc1ccccc1NC(=O)Nc1cccc2cccnc12,i
SMILES,ST2 IL33 inh
Cc1ccc(Nc2cc(C)nc(N3CCN(S(=O)(=O)c4cc(C(C)C)ccc4C)CC3)n2)cc1,30%*
CCOc1cc(/C=C2\NC(=O)N(Cc3ccc(Cl)cc3)C2=O)cc(Cl)c1OCC(=O)O,i
O/N=C\c1c(O)c(Br)cc2oc3c(c12)CCCC3,38%*
O=C(CN1C(=O)/C(=C/c2ccccc2F)Sc2ccccc21)NCc1ccccc1Cl,i
N#C/C(=C/c1ccc(F)cc1)c1nc(-c2ccccc2)cs1,56%*
O=C(NCC1CCCN(Cc2cccn2-c2cccnc2)C1)c1ccc(-c2ccccc2)cc1 (configuration not stated),i
O=C(NS(=O)(=O)c1ccc(NS(=O)(=O)c2cccs2)cc1)c1ccccc1,i
O=C1NC(=Nc2cccc([N+](=O)[O-])c2)SC1(CO)CO,i
CCOC(=O)c1c(N)n(-c2ccc(OCC)cc2)c2nc3ccccc3nc12,i
Fc1cc(Br)ccc1-n1ncnc1-c1ccc2c(c1)OCO2,i
CC(C)(C)c1ccc(-c2cc(C[C@H]3CNCC[C@H]3CC(=O)NCc3ccc(F)cc3)no2)cc1,i
CC(=O)N(CN1C(=O)c2ccc(Br)cc2C1=O)c1ccc(OCc2ccccc2)cc1,i
CN(C)c1ccc(NC(=O)c2ccc(Cl)cc2)cc1,i
CCSc1nc2c(c(=O)n1-c1ccc(F)cc1)SCC2,i
CC(C)CCNC(=O)C1c2c(n(C)c3ccccc23)SCC(=O)N1c1ccc2c(c1)OCCO2 (configuration not stated),i
COc1ccc(-c2c3c(=O)n(C)c(=O)n(C)c3c3c(C)cc(C)nn23)cc1,i
CCCCC(CC)CNC(=O)c1ccc(Cn2c(=O)[nH]c3ccsc3c2=O)cc1 (configuration not stated),i
O=C1OC(c2ccccc2)=C/C1=C\c1c(Cl)cccc1Cl,46%*
CCc1ccc2nc(N3CCC(C(=O)NC(C)CC)CC3)sc2c1 (configuration not stated),i
O=C1/C(=C\c2cccc([N+](=O)[O-])c2)N=C2CCCCCN12,36%*
O=C(Nc1nnc(N=Cc2ccccc2)s1)c1cccc([N+](=O)[O-])c1,i
CN(CCC(O)c1ccccc1)c1ncc(F)c(N2CCOCC2)n1 (configuration not stated),i
O=c1cc(-c2ccc(O)cc2)oc2c(C3OCC(O)C(O)C3O)c(O)c(C3OCC(O)C(O)C3O)c(O)c12 (configuration not stated),i
COCc1c(C(=O)NCc2ccc3c(c2)CCCN3C)cnn1-c1ncc(C)c(-c2cccs2)n1,39%*
Cc1ccc(NC(=O)CCN2C(=O)S/C(=C\c3ccccc3)C2=O)cc1,i
SMILES,ST2 IL33 inh
COc1ccccc1C1C=C(Nc2ccc(C)cc2)C(=O)N1c1ccc(C)cc1 (configuration not stated),i
CSC1=N/C(=C\c2ccc(C(=O)O)cc2)C(=O)S1,i
COC(=O)c1cccc(NC(=S)N[C@H]2CO[C@H]3[C@@H]2OC[C@@H]3n2nnnc2Oc2ccccc2)c1,i
O=C(c1ccc(Cl)cc1)c1c[nH]c2c(F)cc(F)cc2c1=O,i
Cc1ccc(N2C(=O)c3cccc([N+](=O)[O-])c3C2=O)cc1Cl,i
Cc1ccc(C(=O)n2nc(C)c(Sc3ccccc3)c2C)cc1,i
CCOC(=O)CCC1=NS(=O)(=O)c2ccccc2N1,i
COc1cc2c(cc1C(=O)NCc1cccnc1N(C)C)CCC2,i
Cc1ccsc1[C@@H]1CCN(C(=O)c2coc3c2C(=O)CCC3)C[C@H]1O,32%*
O=C1NC(=Nc2ccccc2)S/C1=C/c1ccccn1,i
CCCOc1ccc(-c2nc3s/c(=C\c4cc(OC)ccc4OC)c(=O)n3n2)cc1,i
COc1ccc(-n2nc(C(=O)NCc3ccco3)c3c4ccccc4n(C)c3c2=O)cc1Cl,i
COC(=O)c1c(NC(=O)COc2ccccc2Br)sc2c1CCC(C)C2 (configuration not stated),i
Cc1ccc(C2C3=C(Nc4c2c(=O)[nH]c(=O)n4C)c2ccccc2C3=O)cc1Cl (configuration not stated),32%*
CCSc1sc(SC#N)cc1SC#N,47%*
CC1CCc2sc(NC(=O)c3sc4ccccc4c3Cl)c(C(N)=O)c2C1 (configuration not stated),i
O=C(CCCCCN1C(=O)c2ccccc2C1=O)Nc1ccc(Cl)cc1,i
Brc1c(CSc2nc3ccccc3[nH]2)nc2ccccn12,i
O=S(=O)(c1ccccc1)c1nc(-c2ccccc2F)oc1N1CCCCC1,32%*
O=C1N=c2ccc(Cl)cc2=C1c1sc(Nc2ccc(Cl)cc2)nc1O,44%*
OCC1(CCOc2ccccc2)CCCN(c2nnnn2-c2ccccc2)C1 (configuration not stated),i
CCc1nc(-c2c(-c3ccccc3)ncn2Cc2noc(C(C)C)n2)c(C)[nH]1,i
COCCCn1c(=N)c(C(=O)NC2CCCCC2)cc2c(=O)n3cccc(C)c3nc21,i
C=CCOc1ccc(C=Nc2ccc(Cl)cc2)cc1,i
CCSc1nnc2c(n1)OC(c1ccccc1)Nc1ccccc1-2 (configuration not stated),i
CCOc1ccc(C2C(C(=O)OC(C)C)=C(C)NC3=C2C(=O)C(C(=O)OC)C(C)C3)cc1 (configuration not stated),i
